Experimental data reported in PubChem BioAssay AID618 (Sanford-Burnham Center for Chemical Genomics, 2007).
Among all 87,000 compounds or so, about 540 (0.62%) were called active. No rule for the calls is given here. The list comes from a sample in which actives are over-represented; it also holds similar structures and randomly drawn compounds. Entries with a potency or affinity are not part of this list.

Assay: inhibitors of MT1-MMP promoter transcription, cell-based, luciferase reporter, luminescence (AID 618);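 also: actives suppress MT1-MMP promoter-driven transcription so potencies describe inhibitors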
Settings: MT1-MMP promoter luciferase reporter cells

outcome, inactive:
Cc1ccc(Cc2nc(-c3ccccn3)no2)cc1, O=C1CS/C(=C/C(=O)c2ccccc2)N1, Cc1cccc(-n2ncc3c(N4CCN(c5nc(C)cc(C)n5)CC4)ncnc32)c1, CC1=C(C(=O)OCc2ccccc2)C(c2ccco2)C2=C(CC(C)(C)CC2=O)N1 (stereo not given), Nc1ccc(Oc2ccc([N+](=O)[O-])cc2[N+](=O)[O-])cc1, CC1(C)CC(=O)c2cc(C(=O)NC3CCSC3=O)c(=O)n(-c3ccccc3)c2C1 (stereo not given), CCOc1ccccc1N(C(=O)CNS(=O)(=O)c1ccccc1)C(CC)C(=O)NCc1ccco1 (stereo not given), COc1ccc(C2NC3=C(CCC3)C3(C#N)C(OC)(OC)N=C(N)C23C#N)cc1 (stereo not given), CC(C)(C)NS(=O)(=O)c1ccc(CCC(=O)NCc2cccnc2)cc1, Cc1cccc(N=C2NN=C(c3ccc4c(c3)OCCO4)CS2)c1, COc1cccc(CNC(=O)c2cc3ccccn3n2)c1, CC(C)N(Cc1nc(-c2ccc(Cl)cc2)no1)C(=O)CN(C)S(=O)(=O)c1ccc(Cl)cc1, Cc1ccc(-n2nc3c(c2NC(=O)c2c(-c4ccccc4Cl)noc2C)CS(=O)(=O)C3)c(C)c1, CC1C=CC(C)C(C(=O)O)C1C(=O)O (stereo not given), Nc1nonc1N1CCCCC1, CC1CC(C)CN(c2oc(-c3ccco3)nc2C#N)C1 (stereo not given), CCCCOc1cccc(C(=O)O)c1, c1ccc(-c2nnc(-c3ccccn3)nn2)nc1, Cn1c(SCc2cnc(-c3ccccc3)s2)nnc1C1COc2ccccc2O1 (stereo not given), COc1ccc(OC)c(Nc2nc(N)nc(-c3cc4ccccc4o3)n2)c1, COc1ccc(C)cc1NC(=O)c1ccc(N(C)S(C)(=O)=O)cc1, CC1=CC(C)(C)N2C(=O)C3(C(C#N)=C(N)Oc4cc(C)oc(=O)c43)c3cc(C)cc1c32 (stereo not given), CCOC(=O)c1c(C)c(C(=O)NC2CCCCC2)c(C)n1CC, Cc1ccc(-c2nc3cc(NC(=O)C(C)C)ccc3o2)cc1C, O=C(Nc1cc(C(F)(F)F)ccc1N1CCCCC1)c1ccco1, COc1ccc(NC(=O)NC(C)(C(F)(F)F)C(F)(F)F)cc1, COc1ccc(C)cc1S(=O)(=O)N(C)CC(=O)Nc1ccc2c(c1)OCO2, O=C1CCC(=O)N1CCCCCc1nc(-c2ccccc2)no1, c1ccc2nc3c(nc2c1)sc1nc2ccccc2n13, COc1ccc(C(=O)NCCC2=CCCCC2)cc1OC, COc1cccc2c1C(=O)c1c(O)c3c(c(O)c1C2=O)C[C@@](O)(C(=O)CO)C[C@@H]3O[C@H]1C[C@H](N)[C@H](O)[C@H](C)O1, CC(CNS(=O)(=O)c1cc(Cl)ccc1Cl)CN(C)C (stereo not given), COc1ccc(-c2cn3c(C)c(C(=O)N4CCc5ccccc5C4)sc3n2)cc1, CCC(C)NS(=O)(=O)c1ccc(NC(=O)c2c(-c3ccccc3)noc2C)cc1 (stereo not given), COc1ccc2[nH]c3nc(SCc4nnc(-c5ccccc5)o4)nnc3c2c1, Cn1cccc1Cc1nnc(SCC(=O)N2CCc3ccccc32)n1-c1ccc(F)cc1, CNC(=O)C1CCCN1S(=O)(=O)c1ccc(OC)cc1 (stereo not given), COc1ccc(NC(=O)c2cc(=O)c3ccccc3o2)cn1, Cc1ccc(NC(=O)c2ccccc2)cc1, COc1cccc2cc(C(C)=O)c(=O)oc12, COC(=O)c1sc(S(=O)(=O)N2CCCCC2)c(C(=O)OC)c1C, COC(=O)C1=C(C)N(CCCC(=O)O)C(=O)NC1c1ccccc1Cl (stereo not given), CCc1ccc(-c2nc(-c3ccncc3)no2)cc1, Cn1c(-n2c(-c3ccco3)nc3ccccc3c2=O)nc2ccccc21, COc1ccc(Cn2nnnc2C(c2ccc(N(C)C)cc2)N2CCC(C)CC2)cc1 (stereo not given), CC(C)Cn1c(N)c(C(=O)COC(=O)c2cc(C(F)(F)F)nc3ccccc23)c(=O)n(C)c1=O, COc1ccc(-c2nc3c(n2O)CCCC3=O)cc1OC, CCOC(=O)c1sc2nc3c(cc2c1N)COC(C)(CC)C3 (stereo not given), CCOc1ccccc1Nc1nc(N)nc(CN(C)C2CCCCC2)n1, Cc1cc(S(=O)(=O)N(Cc2ccc(F)cc2)CC2CCCO2)ccc1-n1cnnn1 (stereo not given), O=C(Cc1ccc(F)cc1)NCCc1ccccc1, O=c1c2ccccc2nc2c3ccccc3c3nncn3n12, CC(=O)c1c(C)[nH]c(C(=O)Nc2cc(C)ccc2C)c1C, Cc1cc(C(=O)CSc2nc3ccccc3[nH]2)c(C)n1C, O=C(Nc1ccc(N2CCCCC2)c(C(=O)O)c1)c1ccco1, Cc1cc(C(=O)CSc2nc3ccc(Cl)cc3[nH]2)c(C)n1CC1CCCO1 (stereo not given), COc1ccc(CNc2ccccc2SC)cc1OC, CCOC(=O)Nc1cccc(Nc2ccccc2)c1, CC(=O)Nc1c(O)nc(SCC(=O)Nc2sc3c(c2C#N)CCCCCC3)[nH]c1=O, CCOc1cccc2cc(-c3nnc(-c4ccccc4)o3)c(=O)oc12, CC(=O)c1ccc(NC(=O)CSc2nnc(NC(=O)CN3CCOCC3)s2)cc1, COC(=O)c1noc(-c2ccc(C)cc2)n1, COCC(C)n1c(C)cc(C(=O)COC(=O)c2n[nH]c3ccccc23)c1C (stereo not given), Cc1cccc(CS(=O)(=O)Cc2ccc(C(=O)O)o2)c1, CCOCCOC(=O)CCSc1n[nH]c(=O)[nH]c1=O, CCOC(=O)CN(C(=O)Cn1nnc2ccccc21)C(C(=O)NCCOC)c1ccccc1C (stereo not given), NC(=O)c1ccccc1N/C=C/C(=O)c1ccc(F)cc1, O=C(O)CCC(=O)c1c[nH]c2ccccc12, Cc1nc2ccccc2n1CC(=O)OCC(=O)Nc1ccc2c(c1)OCCO2, COCc1nnc(NC(=O)c2cc(Cl)ccc2OC)s1, Cc1ccc(-n2nc3c(c2NC(=O)c2ccc(OC(C)C)cc2)CS(=O)C3)cc1 (stereo not given), O=C(CN1CCN(c2ccccc2)CC1)Nc1ccccc1C(F)(F)F, Cn1c(=O)c2c(nc(NCc3cccnc3)n2Cc2cccc(C(F)(F)F)c2)n(C)c1=O, COCCN1C(=O)c2ccccc2C(C(=O)NCCCN2CCCC2)C1c1c[nH]c2ccccc12 (stereo not given), O=C(CN1C(=O)C2C3C=CC(C3)C2C1=O)N1CCc2ccccc2C1 (stereo not given), Cc1ccc(NC2=C/C(=N\S(=O)(=O)c3cccs3)c3ccccc3C2=O)c(C)c1, Cc1ccsc1C(=O)N1CC(=O)Nc2ccccc21, COCCn1c(-c2ccccc2F)n[nH]c1=S, COc1cc(C2c3c(oc4cc(C)c(C)cc4c3=O)C(=O)N2c2cc(C)ccn2)ccc1O (stereo not given), COc1cccc(C(=O)Nc2ccc(NC(C)=O)cn2)c1, COc1ccccc1N1CCN(c2ncnc3c2oc2ccccc23)CC1, COc1ccc(C(=O)N2CCN(C(=O)c3cc(OC)c(OC)c(OC)c3)CC2)cc1, Cc1cc(NC(=O)CSc2nc(C(C)C)nc3sc4c(c23)CCCC4)no1, CCc1ccc(NC(=O)c2noc3c2CCCCC3)cc1, COc1cc(C)c(-c2cc(C(=O)O)c(C)o2)cc1C(C)C, Cc1ccc(C)c(SCC(=O)OCC(=O)Nc2ccc(S(=O)(=O)N3CCOCC3)cc2)c1, CC1C(=O)CCN(C(C)(C)C)C1C (stereo not given), COC(=O)c1[nH]c2cc(C)ccc2c1NC(=O)CN1CCCc2ccccc21, CCC(C)(C)n1nnnc1C(c1cc2ccc(OC)cc2[nH]c1=O)N1CCc2ccccc21 (stereo not given), O=C(O)CSc1nnc(-c2ccc3c(c2)OCO3)o1, O=c1/c(=C\c2ccc3c(c2)OCO3)sc2n1CCCN=2, CCCOc1ccc(C(CC(=O)O)NC(=O)C23CC4CC(CC(C4)C2)C3)cc1 (stereo not given), Cc1ccc(-n2ncc3c(NCCCOC(C)C)ncnc32)c(C)c1, CCC(C)(C)n1nnnc1CN1CCC(c2nc3ccc(C)cc3[nH]2)CC1, Cc1csc(=O)n1CC(=O)OCc1cccc2ccccc12, CO/N=C/C(=N\Nc1ccc(C)cc1)C(=O)c1ccc(OC)cc1, Cc1ccc2oc(-c3ccc(NC(=O)CC(C)C)cc3)nc2c1, COc1ccccc1OCC(=O)Nc1nc(-c2ccc(S(=O)(=O)N3CCOCC3)cc2)cs1, CC(=O)CSc1nc2ccccc2s1, COc1ccc(C2C(C#N)=C(N)N3C(=C2C#N)Sc2ccccc23)cc1 (stereo not given), O=c1c2ccccc2cnn1-c1ccc(Cl)cc1, COCCn1c(SCC(=O)N2CCC(C)CC2)nc2ccccc2c1=O, Fc1ccccc1-c1nc(-c2ccccc2)no1, COc1ccc(OC)c(-n2c(-c3ccccc3)n[nH]c2=S)c1, Nc1ccc2nn(-c3cccc4ccccc34)nc2c1

outcome, active:
O=C(Nc1ccc2c(c1)OCCO2)C1CCCN(c2ncccn2)C1 (stereo not given), CCOC(=O)c1nn(-c2ccc3c(c2)CCN3C(C)=O)cc1O, CC(C)(C)c1ccc(C(O)CCCN2CCC(C(O)(c3ccccc3)c3ccccc3)CC2)cc1 (stereo not given), O=C1c2ccccc2C(=O)C1c1ccc2ccccc2n1, COc1ccc(CS(=O)(=O)/C(Cl)=C(/Cl)C(=O)Nc2ccc(OC)nc2)cc1, Cc1nc2ccccc2n1-c1nc(-c2ccco2)cc(C(F)(F)F)n1, COc1ccc2[nH]c3nc(SC(C)C)nnc3c2c1, O=S(=O)(Nc1cccc2ncccc12)c1cccs1, CN(C)c1ccc(N/C=C/C(=O)c2ccccc2)cc1, O=C(Nc1nc2ccccc2[nH]1)c1ccc(F)cc1, CN(C)c1ccc(-c2nc3ccccc3n2C)cc1, CC(C)(C)C(=O)Nc1ccc(-c2cn3ccsc3n2)cc1, COC(=O)N1[C@H](C)C=C[C@]1(Cc1ccccc1)C(=O)O, Fc1ccc(-c2nc3n(n2)Cc2ccccc2-3)cc1, CN(C)c1ccc(/C=c2\sc3n(c2=O)CCCN=3)cc1
